Measured values published in PubChem BioAssay (NCI).
The panel holds about 83,000 compounds, 20% with a hit somewhere; the sample as a whole holds those more often.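 Growth was measured after 48 h exposure to one concentration of compound in 96-well plates. Values under 10 count as active.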 Calls of active or inactive are those of the source.

Tests used:
Assay in all cases: NCI-60 one-dose screen, 48 h (100 = growth as untreated, 0 = no growth, -100 = all killed)
[1] = system: NCI-H23 lung; conditions: 10 µM unless noted
[2] = system: NCI-H226 lung; conditions: 10 µM unless noted
[3] = system: NCI-H322M lung; conditions: 10 µM unless noted
[4] = system: HOP-62 NSCLC; conditions: 10 µM unless noted
[5] = system: NCI-H460 lung; conditions: 10 µM unless noted
[6] = system: A549/ATCC NSCLC; conditions: 10 µM unless noted
[7] = system: 786-0 renal; conditions: 10 µM unless noted
[8] = system: COLO 205 colon; conditions: 10 µM unless noted
[9] = system: DU-145 prostate; conditions: 10 µM unless noted
[10] = system: K-562 leukemia; conditions: 10 µM unless noted
[11] = system: MALME-3M melanoma; conditions: 10 µM unless noted
[12] = system: MDA-MB-231 breast; conditions: 10 µM unless noted
[13] = system: RXF 393 renal; conditions: 10 µM unless noted
[14] = system: SF-268 CNS; conditions: 10 µM unless noted
[15] = system: SF-295 CNS; conditions: 10 µM unless noted
[16] = system: SF-539 CNS; conditions: 10 µM unless noted
[17] = system: UACC-257 melanoma; conditions: 10 µM unless noted
[18] = system: M14 melanoma; conditions: 10 µM unless noted
[19] = system: NCI-H522 lung; conditions: 10 µM
[20] = system: HOP-92 NSCLC; conditions: 10 µM unless noted

Measured: growth

COc1ccc2cc(C3=CC(=O)CCC3)ccc2c1
inactive: [1] 91.8% | [2] 55.5% | [3] 93.6% | [4] 112% | [5] 110% | [6] 82.6% | [7] 90.5% | [8] 99.9% | [9] 103% | [10] 105% | [11] 114% | [12] 99.6% | [13] 99.4% | [14] 103% | [15] 110% | [16] 95.7% | [17] 96.6% | [18] 104%

O=C(/C=C(\Nc1ccccc1)c1ccccc1)c1cn(-c2ccc([N+](=O)[O-])cc2)nn1
inactive: [1] 91.4% | [2] 95.3% | [3] 82.8% | [4] 101% | [5] 91% | [19] 86.1% | [7] 92.1% | [8] 97.2% | [9] 125% | [10] 73.8% | [11] 103% | [12] 103% | [14] 98.3% | [15] 73.3% | [16] 94.9% | [17] 42.4% | [18] 97.6%

FC(F)(F)c1cc(-c2nnc3n2N=C(N2CCCC2)CS3)cc(C(F)(F)F)c1
inactive: [1] 62.7% | [2] 58.4% | [3] 99% | [4] 37.7% | [5] 58.1% | [20] 37.4% | [6] 60.4% | [8] 98.1% | [9] 86.8% | [10] 70.7% | [11] 83.4% | [12] 59.6% | [14] 74.9% | [15] 45.9% | [16] 30% | [17] 93.2% | [18] 100%

Fc1ccc(-c2nn3c(-c4cc(C(F)(F)F)cc(C(F)(F)F)c4)nnc3s2)cc1
inactive: [1] 45.5% | [3] 56.3% | [6] 33.3% | [8] 73.1% | [9] 87.1% | [10] 68.8% | [11] 43.8% | [12] 39.5% | [14] 37.3% | [15] 38.4% | [16] 39.7% | [17] 76.7% | [18] 64.6%
active: [2] 6.11% | [4] -11.5% | [5] 4.16% | [20] -20.5%

Nc1nc2c(c(=O)[nH]1)C1(C(=O)Nc3ccccc31)c1c(nc(N)[nH]c1=O)N2
inactive: [1] 106% | [2] 91.5% | [3] 98.1% | [4] 101% | [5] 104% | [6] 112% | [7] 108% | [8] 102% | [9] 108% | [10] 115% | [11] 99.9% | [12] 98.7% | [13] 96.6% | [14] 104% | [15] 101% | [16] 106% | [17] 110% | [18] 99.3%

Cn1c(N2N=C(c3ccc(Cl)cc3)CC2c2ccccc2)nc(-c2ccccc2)c(C#N)c1=O (stereo not drawn)
inactive: [1] 66.3% | [2] 74.5% | [3] 83.5% | [4] 83% | [5] 58.7% | [20] 16% | [6] 64.8% | [7] 84.4% | [8] 99.4% | [9] 89.4% | [11] 97.6% | [12] 58.6% | [13] 96.4% | [14] 57.9% | [15] 85.4% | [16] 103% | [18] 90%

N#Cc1c(-c2ccccc2)cc(-c2ccccc2)n(CCCCCCC(=O)O)c1=O
inactive: [1] 96.7% | [2] 93.1% | [3] 96.5% | [4] 94.4% | [5] 102% | [6] 102% | [7] 105% | [8] 111% | [9] 116% | [10] 94.3% | [11] 94.5% | [12] 94.8% | [13] 92.7% | [14] 97.8% | [15] 94.1% | [16] 97.4% | [17] 109% | [18] 101%

COc1cccc(/C=N/Nc2nc3ccccc3s2)c1OC
inactive: [1] 101% | [2] 83.3% | [3] 76% | [4] 68.8% | [5] 34.5% | [6] 69.1% | [7] 82.1% | [8] 71.6% | [9] 98.3% | [10] 50.9% | [11] 90.4% | [12] 86.3% | [13] 97.9% | [14] 72.7% | [15] 85.4% | [16] 74.2% | [17] 96.4% | [18] 91.1%

Cc1ccc2nc(SCC(=O)Nc3ccc(-c4nc5ccccc5s4)c(Cl)c3)[nH]c2c1
inactive: [1] 109% | [2] 98.7% | [3] 101% | [4] 114% | [5] 116% | [6] 98.3% | [7] 98.1% | [8] 107% | [9] 132% | [10] 109% | [11] 131% | [12] 113% | [13] 98.6% | [14] 105% | [15] 106% | [16] 109% | [17] 96.9% | [18] 111%
